Structures are written as SMILES. Values joined by “and” are separate entries in the source; they are usually repeats but may differ in a detail not shown here. Equal entries are not always repeated. In all, about 360,000 compounds went through this assay and about 3,100 (0.86%) were called active. Shown is part of a subset that was picked to be rich in actives. Unmarked numbers belong to inactive results.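 The calls were made as follows: active = at least 50% inhibition at 5 µM, scaled per plate between neutral and stimulator controls; inactive = the rest.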

This experiment in a line: inhibitors of PAF-induced NF-kB signaling, primary screen, cell-based, GFP fluorescence, uHTS (AID 588850).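 Also: PAF is a Pseudomonas aeruginosa culture filtrate used as stimulus; plate controls were PAF-stimulated DMSO wells for no effect and unstimulated DMSO wells for full effect.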 Conditions: KKLEB NF-kB-GFP reporter, GFP fluorescence overnight, at 5 µM, active compounds read high.
Consider `c1ccc(C(=NNc2nc3ccccc3s2)c2ccccn2)cc1`, for which the inhibition (as a rule, the relative decrease from the control value, in per cent) is -25.7%. Next, `O=C(Nc1ccn(Cc2ccccc2)n1)c1n[nH]c([N+](=O)[O-])c1Cl`: -15.6%.

On to `COC(=O)Cc1c(O)ccn(Cc2cccc(C(F)(F)F)c2)c1=O`, for which the inhibition was -7.8%. Next, `CC1CCCCC1NC(=O)Cn1cnc2c1c(=O)n(C)c(=O)n2C` (configuration not stated): 3.3%. The same measure for `CCOC(=O)c1c(C)[nH]c(C)c1C(=O)CSc1nc(N)cc(N)n1`: -5.9%; for `CCOc1ccc(C(=O)NC(=S)Nc2ccc(NC(=O)C(C)C)cc2)cc1[N+](=O)[O-]`: 0.2%. As for `CCc1cc(-c2nnn(CCC3COCCO3)c2CC)ccc1-c1cn(Cc2ccc3ccccc3c2)nn1` (configuration not stated), the inhibition is 19.3%.

As for `C[C@H]1Cn2cnc(C(=O)N[C@H](C)c3ccccc3)c2C(=O)N1`, the inhibition was -3.8%. On to `Cc1ccc2nc(-c3ccco3)c(Cc3cccc(Cl)c3)n2c1`, for which the inhibition was 2.7%. Next, `COC(=O)C1=C(C)NC(=O)/C1=C/c1ccc(CNS(=O)(=O)c2ccc(C)cc2)o1`: -6.4%.

With `O=c1[nH]c(CCl)nc2cc(-c3ccc(Cl)cc3)sc12`, the inhibition is 7.1%. For `ONC(=Nc1ccc(Cl)cc1)c1ccccc1Cl`, the inhibition was 9.7%. Next, `O=C(Nc1nnc(S(=O)(=O)N2CCOCC2)s1)c1cccc(Br)c1`: 13%; `O=C(CCc1ccc(O)cc1)NN=Cc1cc(Br)ccc1O`: -5%.

For `O=C(NNc1ccccc1Cl)C(O)(c1cccc(C(F)(F)F)c1)c1cccc(C(F)(F)F)c1`, the inhibition is 55.6% (active). The same measure for `C=CCc1cc(S(=O)(=O)c2ccc(O)c(CC=C)c2)ccc1O`: 60.6% (active); for `CCCCn1c(N)c(N(CC(C)C)C(=O)c2ccc(-n3c(C)ccc3C)cc2)c(=O)[nH]c1=O`: 14.1%. Regarding `Cc1ccc(OC(=O)c2cncc(Br)c2)c(C)c1`, the inhibition was 1.1%. Regarding `CC(=O)c1cccc(NC(=O)C2CCN(C(=O)c3ccccc3Cl)CC2)c1`, the inhibition was 4.3%. Next, `N#CCCC(C#N)(c1cccnc1)N1CCOCC1` (configuration not stated): -15.6%. As for `Cc1[nH]c(=O)c(C(=O)/C=C/c2ccccc2)c2c1CCCC2`, the inhibition was 51.1% (active). The same measure for `OCCNCCOc1ccc(Cl)c(Cl)c1`: -8.5%; for `COc1ccc(Br)cc1CN1CCN(C(=O)c2cccc(OC)c2OC)CC1`: 18.7%. Next, `O=C1c2ccccc2NC(c2ccccc2O)N1NS(=O)(=O)c1ccccc1` (configuration not stated): -6.3%; `COc1cncc(-c2cnc3sc(NCCc4ccccn4)nn23)c1`: 74.1% (active); `Cc1cccc(-n2nc3c(c2NC(=O)c2cc4ccccc4o2)CS(=O)(=O)C3)c1`: 4.3%.

On to `O=C(COC(=O)c1cccnc1Cl)Nc1ccc(S(=O)(=O)N2CCOCC2)cc1`, for which the inhibition is 5.3%.

As for `O=c1c2cc(Br)ccc2nc(-c2cccc(Cl)c2)n1O`, the inhibition is -1.4%.

For the compound `Cc1ccc(S(=O)(=O)N2C[C@H]3n4c(=O)ccc(=O)n4C[C@H](OC(=O)NC4CCCC4)[C@@]3(O)C2)cc1`, the inhibition was -0.9%. On to `COc1ccc(CNc2nccs2)cc1`, for which the inhibition is -5.6%. On to `COC(=O)c1scc(C)c1NC(=O)CSc1ccc(Cl)cc1`, for which the inhibition is -3.3%. Next, `O=C(CNS(=O)(=O)c1cccc(C(F)(F)F)c1)Nc1ccccc1F`: -4.7%. On to `CC(=O)c1ccccc1NC(=O)COC(=O)C1COc2ccccc2O1` (configuration not stated), for which the inhibition was -8.8%.

Turning to `Cn1cc([N+](=O)[O-])c(C(=O)Nc2ccc3c(c2)OCCO3)n1`, the inhibition was 15.1%. The same measure for `O=C1CCC(Cc2ccccc2)N1` (configuration not stated): 11.2%. As to `CC(C)CC1C(=O)N(Cc2cn(CC3CCCCC3)nn2)CCS(=O)(=O)N1Cc1ccc(-c2ccc(Cl)cc2)cc1` (configuration not stated), the inhibition was 55.8% (active). The same measure for `Cc1cc(=O)oc2c3c(cc(OCC(=O)NCC(O)c4ccccc4)c12)OC(C)(C)CC3` (configuration not stated): -24.9%. Turning to `CC(C)OC(=O)c1ccc(NCc2cc(O)ccc2O)cc1Cl`, the inhibition was 86.3% (active). Take `COc1ccccc1CN(C)c1nnnn1-c1ccccc1`: the inhibition is -3.9%. Next, `Cc1oc2c(F)c(F)c(F)c(F)c2c1S(=O)(=O)Nc1cccc(C(F)(F)F)c1`: 50.4% (active); `CN1OC[C@@H]2CN(C(=O)c3ccc(-c4ccccc4)cc3)[C@H](c3ccc(-c4cccc(F)c4)cc3)C[C@@H]21`: -13%. As to `Cc1ccnc(NS(=O)(=O)c2ccc(NC(=O)c3oc4ccc(F)cc4c3C)cc2)n1`, the inhibition is 8.7%.

On to `CCOC(=O)c1ccc(-c2ccc3ncnc(N(C)Cc4sccc4C)c3c2)o1`, for which the inhibition was 32.3%. On to `COc1cc(NC(=O)c2cncc(-c3ccc(C#N)cc3)c2)cc(C(=O)Nc2cccc(C(F)(F)F)c2)c1`, for which the inhibition is -39% and -21.4%. For `Nc1c(-c2ccc(F)cc2)cnn1C1CCS(=O)(=O)C1` (configuration not stated), the inhibition is -5.8%.

In the case of `N#CCCn1ncc2ccccc21`, the inhibition was -11.2%. Next, `O=C(Nc1ccc2c(c1)OCO2)C1CC(c2c(F)cccc2Cl)=NO1` (configuration not stated): 13.8%. As to `Cc1ccc(/C=N/NC(=O)CSc2nc3ccccc3o2)cc1`, the inhibition was -2.1%. On to `COc1cccc(CC(=NO)c2cccc(OC)c2)c1`, for which the inhibition was 11.3%. Next, `C[C@H]1CC[C@]2(O[C@@H](CCO)C[C@@H](O)[C@@H]2O)O1`: -22.2%; `CCOc1ccccc1Oc1cn[nH]c1-c1ccc(OC)cc1O`: 13%; `Cc1ccc(-c2nn(-c3ccccc3)cc2/C=C2\SC(=S)N(CCCCCC(=O)O)C2=O)o1`: 53.8% (active). Turning to `O=C(NNC(=O)c1ccccc1O)c1ccccc1O`, the inhibition was 61.7% (active).

For `COc1cccc(C(O)c2nc(-c3ccc(C)c(C)c3)cs2)c1` (configuration not stated), the inhibition is 17.1%. Next, `O=[N+]([O-])c1cc(S(=O)(=O)Nc2cccc(Cl)c2)ccc1N=Nc1c(O)[nH]c2ccccc12`: 80% (active); `COc1ccccc1C(=O)Nc1nc2nc(-c3ccccc3)cc(=O)n2[nH]1`: -8%; `CC1CCN(C(=O)c2ccccc2NC(=O)Cc2ccccc2)CC1`: 16.1%. Next, `Cc1ccc(C2CCN(C(=S)Nc3cccc(Cl)c3)C2)cc1` (configuration not stated): 7.5%; `Cc1nn(-c2ccccc2)c(Cl)c1/C=N/NC(=O)c1nn(C)cc1[N+](=O)[O-]`: 52% (active); `CCOCCCNC(=O)c1ccc(CS(=O)(=O)c2cccc(C(F)(F)F)c2)o1`: -2.1%. In the case of `COC(=O)c1ccc(C(=O)Nc2cc(Cl)ccc2Cl)cc1NC(=O)c1ccccc1C`, the inhibition is 54% (active). The same measure for `CCOC(=O)c1c(C)oc2cc(Br)c(OCC(N)=O)cc12`: -3.8%; for `CC(C(=O)O)n1cnc2sc3c(c2c1=O)CCCC3` (configuration not stated): 12.1%. Next, `O=C(Nc1ncc([N+](=O)[O-])s1)C1COc2ccccc2O1` (configuration not stated): 60.8% (active); `CSCC[C@H](NC(=O)NC1CCCC1)C(=O)O`: -10.3%.

On to `Cc1ccc(-c2csc(NC3OC(=O)c4ccccc43)n2)cc1` (configuration not stated), for which the inhibition is 81.3% (active). For `CCN1CCC2(CC1)N=C(c1ccc(F)cc1)C(=S)N2C(=O)c1ccc(C)cc1`, the inhibition is 18%.

Consider `COc1ccccc1C(=O)Nc1ccc(Nc2ccccc2)cc1`, for which the inhibition is 6.4%. As for `Cc1ccc(-n2ncc3c2CC(C)(C)CC3NC(=O)Cc2c(C)noc2C)cc1` (configuration not stated), the inhibition was 28.3%. Next, `CC1(C)O[C@@H]2[C@H](O1)[C@@H](CO)O[C@H]2n1c(N2CCCCC2)nc2c(N)ncnc21`: 7.1%; `COC(=O)c1ccc(C(=O)OC)c(NC(=S)N2CCN(c3cc(Cl)ccc3C)CC2)c1`: 0.4%. As for `COCCCNC(=O)c1ccc(-c2c(C)noc2C)c2ccoc12`, the inhibition is -59%.

For `O=S(=O)(Nc1ccc(OC(F)(F)F)cc1)c1cccc2nonc12`, the inhibition was -3.9%.

Consider `COc1ccc(NC(=O)/C(Cl)=C(/Cl)S(=O)Cc2ccc(C)cc2)cn1` (configuration not stated), for which the inhibition was 90% (active). As to `O=[N+]([O-])c1ccc(Oc2ccc(F)cc2Br)c2ccncc12`, the inhibition was 65% (active).

With `O=C(Cn1c(NCCO)nc2ccccc21)c1ccc(Cl)cc1Cl`, the inhibition is 1.6%.

For the compound `Cc1cc(C)c(-c2csc(NC(=O)CCCc3nc4ccccc4c(=O)[nH]3)n2)c(C)c1`, the inhibition is -12.5%. For the compound `CCC(=O)N(Cc1cc2ccccc2[nH]c1=O)c1ccc(OC)cc1`, the inhibition was -0.6%. Next, `Cc1ccc(SCC(=O)c2cc(C)c(OC(=S)N(C)C)c(C)c2)cc1`: 0%. `Cc1cc(OC(=O)c2ccccc2)c([N+](=O)[O-])c(=O)[nH]1`: the inhibition is 4.2%. Consider `S=c1[nH]nc2c3c4c(sc3ncn12)CCCC4`, for which the inhibition is -4%. The same measure for `Cc1ccc(S(=O)(=O)N2C3C=CC(C3)C2C(=O)O)cc1` (configuration not stated): 1.4%; for `COc1cccc(NC(=O)COC(=O)c2ccc3ccccc3n2)c1`: 3.6%. Next, `O=c1[nH]c2ccccc2n1C1CCN(CCOc2ccccc2)CC1`: -0.9%; `Cn1cc(C2OC(=O)c3ccccc32)c2ccccc21` (configuration not stated): 41.4%; `COc1cc(NC(=O)c2[nH]cnc2C(N)=O)cc(C(=O)Nc2cccc(C(F)(F)F)c2)c1`: 53.2% (active). Consider `CCOc1ccc(CCN2C(=S)N([C@@H](CC(C)C)CN3CCC[C@@H]3CN3C(=S)NC[C@@H]3Cc3ccc(O)cc3)C[C@@H]2Cc2ccc(O)cc2)cc1`, for which the inhibition was 40.9%. The same measure for `Cc1noc(C)c1C(=O)N1CCC1(C)C(=O)NS(=O)(=O)c1ccc(C#N)cc1` (configuration not stated): 1.8%; for `CCOC(=O)C1=CC[C@@H](c2ccncc2)N(S(=O)(=O)c2ccc(C)cc2)C1`: 2.5%; for `OCCCNc1nccc(-c2cc(Nc3cccc(Cl)c3)ncn2)n1`: 84.5% (active). Next, `O=C(Nc1ccc(Br)c2cccnc12)c1ccc(Cn2cc([N+](=O)[O-])cn2)o1`: 14.3%. On to `CCOC(=O)C1=CC[C@@H](c2ccccc2)N(S(=O)(=O)c2ccc(C)cc2)[C@H]1c1ccc(CC)cc1`, for which the inhibition was 11.8%.

Values taken from PubChem BioAssay AID588850 (Sanford-Burnham Center for Chemical Genomics, 2011).
